From PubChem BioAssay (NCI)
The panel holds about 83,000 compounds, 20% with a hit somewhere; the sample as a whole holds those more often.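 Single-dose data. Exposure time 48 hours. Values below 10 considered active.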 Calls of active or inactive are those of the source.

Tests used:
Assay in all cases: NCI-60 one-dose screen, 48 h (100 = growth as untreated, 0 = no growth, -100 = all killed)
Details in all cases: 10 µM unless noted
[1] = test system: NCI-H23 lung
[2] = test system: NCI-H226 lung
[3] = test system: NCI-H322M lung
[4] = test system: HOP-62 NSCLC
[5] = test system: NCI-H460 lung
[6] = test system: A549/ATCC NSCLC
[7] = test system: 786-0 renal
[8] = test system: COLO 205 colon
[9] = test system: DU-145 prostate
[10] = test system: K-562 leukemia
[11] = test system: MALME-3M melanoma
[12] = test system: MDA-MB-231 breast
[13] = test system: RXF 393 renal
[14] = test system: SF-268 CNS
[15] = test system: SF-295 CNS
[16] = test system: SF-539 CNS
[17] = test system: UACC-257 melanoma
[18] = test system: NCI-H522 lung
[19] = test system: M14 melanoma

SMILES	growth [1]	growth [2]	growth [3]	growth [4]	growth [5]	growth [6]	growth [7]	growth [8]	growth [9]	growth [10]	growth [11]	growth [12]	growth [13]	growth [14]	growth [15]	growth [16]	growth [17]	growth [18]	growth [19]
CC(=O)NC1C(O[C@H]2C[C@H]3[C@@H]4CC=C5C[C@@H](O)CC[C@]5(C)[C@H]4CC[C@]3(C)[C@H]2[C@H](C)C(=O)CCC(C)C)OCC(O)C1O (stereo partly specified)	65.9% (inactive)	60.6% (inactive)	81.3% (inactive)	52% (inactive)	22.9% (inactive)	53.1% (inactive)	1.28% (active)	30.1% (inactive)	57.7% (inactive)	0.56% (active)	34.7% (inactive)	59.9% (inactive)	-43.2% (active)	31% (inactive)	-53.2% (active)	-26.2% (active)	-15.5% (active)		
COc1ccc(-c2conc2-n2nc(-c3ccccc3)nc2-c2ccccc2)cc1	98.3% (inactive)	89.7% (inactive)	97.6% (inactive)	95.9% (inactive)	120% (inactive)	114% (inactive)	107% (inactive)		119% (inactive)		105% (inactive)	94% (inactive)	113% (inactive)	122% (inactive)	98.8% (inactive)	107% (inactive)	115% (inactive)	89.7% (inactive)	98.6% (inactive)
C=CCOC(=O)C1=C(C)NC2=C(C(=O)CCC2)C1c1ccc(F)cc1 (stereo unspecified)	92.4% (inactive)	89.9% (inactive)	95.6% (inactive)	85.9% (inactive)	106% (inactive)	97.3% (inactive)	99.9% (inactive)		113% (inactive)	96.3% (inactive)	111% (inactive)	98% (inactive)	111% (inactive)	106% (inactive)	102% (inactive)	102% (inactive)	92.8% (inactive)	82.4% (inactive)	96.1% (inactive)
CC1(C)CC(=O)c2cc3c(N)c(C(=O)Nc4ccc(Cl)cc4)sc3nc2C1	105% (inactive)	108% (inactive)	114% (inactive)	108% (inactive)	109% (inactive)	97.6% (inactive)	98.7% (inactive)		103% (inactive)	107% (inactive)	119% (inactive)	115% (inactive)	116% (inactive)	125% (inactive)	100% (inactive)	114% (inactive)	91.4% (inactive)	95.8% (inactive)	107% (inactive)
Nc1c(C(=O)Nc2cccc(Cl)c2)sc2nc3c(cc12)C(=O)CCC3	38% (inactive)	57.9% (inactive)	71.8% (inactive)	47% (inactive)	10.3% (inactive)	28.2% (inactive)	47.7% (inactive)		11.6% (inactive)	22.8% (inactive)	49.7% (inactive)	43.9% (inactive)	25.9% (inactive)	63.1% (inactive)	-20.2% (active)	27.3% (inactive)	68.9% (inactive)	14.6% (inactive)	26.9% (inactive)
COc1ccc2c(c1)N(Cc1ccc(Cl)cc1)CCC2N1CCCC1=O (stereo unspecified)	52.7% (inactive)	46.5% (inactive)	39.9% (inactive)	52.4% (inactive)	39.1% (inactive)	44.4% (inactive)	48.6% (inactive)	67.3% (inactive)	43.9% (inactive)	47.4% (inactive)	39.8% (inactive)	61.8% (inactive)	39.4% (inactive)	59.2% (inactive)	28.3% (inactive)	48.5% (inactive)	63.6% (inactive)		60.9% (inactive)
O=C(/C=C/c1cn(-c2ccccc2)nc1-c1ccccc1)OCc1cn(-c2cccc([N+](=O)[O-])c2)nn1	91.4% (inactive)	97.1% (inactive)	94.7% (inactive)	81.7% (inactive)	93.7% (inactive)	67.8% (inactive)	91.2% (inactive)	89.5% (inactive)	103% (inactive)	76.2% (inactive)	97.9% (inactive)	72.8% (inactive)	105% (inactive)	93.3% (inactive)	97.8% (inactive)	89.2% (inactive)	44.9% (inactive)		91.3% (inactive)
Cc1ccc(C(=O)CC(=O)C(F)(F)C(F)(F)C(F)(F)F)s1	105% (inactive)	103% (inactive)	105% (inactive)	96.9% (inactive)	111% (inactive)	104% (inactive)	97.2% (inactive)		104% (inactive)		98.7% (inactive)	92.1% (inactive)	111% (inactive)	101% (inactive)	103% (inactive)	98.7% (inactive)	105% (inactive)	121% (inactive)	103% (inactive)
N=C(N)c1ccc(NCCNc2ccc(C(=N)N)cc2)cc1	85.9% (inactive)	62.6% (inactive)	95.5% (inactive)	121% (inactive)	50.3% (inactive)	42.2% (inactive)	117% (inactive)	142% (inactive)	106% (inactive)	82.1% (inactive)	100% (inactive)	87.3% (inactive)	98.3% (inactive)	113% (inactive)	66.3% (inactive)	84.7% (inactive)	62.3% (inactive)		125% (inactive)
COc1ccc(-n2c(COc3ccc(F)cc3)n[nH]c2=S)cc1	112% (inactive)	101% (inactive)	96.8% (inactive)	105% (inactive)	110% (inactive)	131% (inactive)	102% (inactive)		112% (inactive)	129% (inactive)	115% (inactive)	89.3% (inactive)	80.3% (inactive)	97.8% (inactive)	74.1% (inactive)	101% (inactive)	186% (inactive)	90.3% (inactive)	112% (inactive)
O=C(Nc1cccc(Cl)c1)Nc1ccccc1Cl	73.1% (inactive)	108% (inactive)	99.8% (inactive)	101% (inactive)	86% (inactive)	80.8% (inactive)	82.1% (inactive)	121% (inactive)	95.8% (inactive)	61.3% (inactive)	92% (inactive)	73.8% (inactive)	117% (inactive)	91% (inactive)	80.7% (inactive)	104% (inactive)	86.8% (inactive)		106% (inactive)
CCOC(=O)c1ccc(NC(=O)CSC(N)=O)cc1	95.8% (inactive)	116% (inactive)	112% (inactive)	113% (inactive)	101% (inactive)	98% (inactive)	86.6% (inactive)	98.3% (inactive)	114% (inactive)	103% (inactive)	145% (inactive)	95.9% (inactive)	129% (inactive)	110% (inactive)	101% (inactive)	96.4% (inactive)	107% (inactive)		
O=C1NN(C(=O)c2ccccc2)C(c2ccc(Cl)c(Cl)c2)=C/C1=C\c1ccccc1[N+](=O)[O-]	-16.9% [6.75 µM] (active)	-10.3% [6.75 µM] (active)	27.1% [6.75 µM] (inactive)	37.8% [6.75 µM] (inactive)	-25% [6.75 µM] (active)	14.4% [6.75 µM] (inactive)	31.1% [6.75 µM] (inactive)	-79.4% [6.75 µM] (active)	25.3% [6.75 µM] (inactive)	15.1% [6.75 µM] (inactive)	56.5% [6.75 µM] (inactive)	49.9% [6.75 µM] (inactive)	7.22% [6.75 µM] (active)	49% [6.75 µM] (inactive)	-37.5% [6.75 µM] (active)	15.2% [6.75 µM] (inactive)	35.4% [6.75 µM] (inactive)		-28% [6.75 µM] (active)
O=C(/C=C/c1ccco1)c1ccccc1O	93.5% (inactive)	99.6% (inactive)	105% (inactive)	109% (inactive)	108% (inactive)	101% (inactive)	96.8% (inactive)	119% (inactive)	108% (inactive)	117% (inactive)	121% (inactive)	111% (inactive)	92.4% (inactive)	99.4% (inactive)	110% (inactive)	98.2% (inactive)	112% (inactive)		105% (inactive)
O=C(NNC(=O)c1cccc(Cl)c1)c1ccccc1	108% (inactive)	96.2% (inactive)	107% (inactive)	109% (inactive)	106% (inactive)	97.6% (inactive)	102% (inactive)	116% (inactive)	110% (inactive)	114% (inactive)	106% (inactive)	113% (inactive)	109% (inactive)	108% (inactive)	106% (inactive)	107% (inactive)	110% (inactive)		112% (inactive)
